32 compounds from PubChem BioAssay (NCI) can be followed below.

This is part of a sample that, as a whole, favours compounds with a hit. Of some 83,000 tested, about 20% had one in any assay.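 Activity criterion: percent growth below 10, measured after cells in 96-well plates were exposed to a single compound concentration for 48 hours.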 Values without a mark were called inactive. Calls of active or inactive are those of the source.

For the first assay, the system named is OVCAR-5 ovarian. The assay can be described thus: NCI-60 one-dose screen, 48 h (100 = growth as untreated, 0 = no growth, -100 = all killed). As to conditions: 10 µM unless noted.
On to `CN(C)C1CCC(NC2=CC(=O)C=CC2=O)CC1` (stereo not drawn), for which the growth was 118%.

Turning to `CN1C(=O)[C@H]2c3c1cccc3[C@@]13NC(=O)O[C@H]1[C@H](CCC3(C)C)C2(C)C`, the growth is 101%.

For `COc1ccc(/C=C2\CCCC3=C2NC(C)=NC3c2ccc(OC)c(OC)c2)cc1OC` (stereo not drawn), the growth was 4.73% (active).

Consider `O=C(c1ccncc1)N1N=C(c2ccc(Cl)cc2)CC1c1c[nH]c2ccccc12` (stereo not drawn), for which the growth is 105%.

With `Cc1nn(-c2ccc(Cl)cc2)c(=O)n1CCOc1ccccc1Cl`, the growth is 102%.

Consider `Cc1cc2c(c(=O)o1)C(c1ccc(OC(=O)N3CCOCC3)cc1)C(C#N)=C(N)O2` (stereo not drawn), for which the growth was 98.9%.

Regarding `O=C(COc1ccccc1)N1N=C(c2ccc(Cl)cc2)CC1c1c[nH]c2ccccc12` (stereo not drawn), the growth is 112%.

Regarding `CC[C@H](C)[C@H]1NC(=O)[C@@H](N[C@](C)(O)[C@@H](N)CC(C)C)[C@@H](C)OC(=O)[C@H](Cc2ccc(OC)cc2)N(C)C(=O)[C@@H]2CCCN2C(=O)[C@H](CC(C)C)NC(=O)[C@@H](C)C(=O)[C@H](C(C)C)OC(=O)C[C@@H]1O`, the growth is -14.9% (active).

For another assay, the system named is OVCAR-4 ovarian. The assay is described as above. As to conditions: 10 µM unless noted.
For the compound `N=C(N)c1ccc(-c2ccc(-c3ccc(Cl)cc3)o2)nc1`, the growth is -73.6% (active).

As for `NC(=O)c1c(NC(=O)c2ccc(OCC3CCCO3)cc2)sc2c1CCCC2` (stereo not drawn), the growth was 115%.

Regarding `Cc1cc(-c2ccccc2)c(C)n1Cc1ccc(Cl)cc1`, the growth is 61.6%.

Consider `Clc1cccc(Cl)c1Cn1c(-c2cncs2)nc2ccccc21`, for which the growth was 82.1%.

For `Cc1ccc(Cn2c(-c3nonc3N)nc3ccccc32)cc1`, the growth is 87.1%.

`NC(N)=NC(N)=Nc1ccccc1-c1ccccc1`: the growth is 110%.

Regarding `COc1cc(/C=C/C(=O)c2ccc(NC(=O)CN3CCN(c4cc5c(cc4F)c(=O)c(C(=O)O)cn5C4CC4)CC3)cc2)cc(OC)c1OC`, the growth is 16.4%.

For the compound `COc1ccc(-c2nc(-c3ccccc3)c(-c3ccccc3)n2C2CC2)cc1OC1CCCCC1`, the growth was 67.9%.

As to `COC(=O)c1ccc2nc(-c3cc4ccccc4n3C)n(CCCCOc3cc4c(cc3OC)C(=O)N3CCC[C@H]3C=N4)c2c1`, the growth was -24% (active).

In the case of `COc1cc2c(cc1OC)C1(C)N(CC2)C(=O)OC1(C)C` (stereo not drawn), the growth was 99.5%.

As for `CN1CCN(c2ccc3cc(-c4nc5ccccc5[nH]4)c(=O)oc3c2)CC1`, the growth was 70.3%.

Take `O=C(CN1CCN(c2cc3c(cc2F)c(=O)c(C(=O)O)cn3C2CC2)CC1)Nc1ccc(C(=O)/C=C/c2ccccc2)cc1`: the growth was 86.4%.

With `Cc1cc(Cl)ccc1OC(C)C(=O)Nc1nnc(C2CC2)s1` (stereo not drawn), the growth is 104%.

As for `COc1ccc(/C(=N/O)c2cc(F)c(F)c(OC)c2F)cc1O`, the growth is 58.6%.

With `CSc1ccccc1C#C/C=C\C#Cc1ccccc1N1CCCCC1=O`, the growth is 102%.

As to `Cc1ccc2c(c1)ncn2-c1ncnc2c1CC(C)c1ccccc1N2C` (stereo not drawn), the growth is 46.5%.

On to `CCOC(=O)c1cc(/C(=N\O)c2cc(OC)c(OC)c(OC)c2)n2c(C)cccc12`, for which the growth is 54.1%.

Take `Cc1ccc(Cn2c(-c3cccs3)nc3ccccc32)cc1`: the growth was 76.6%.

With `CCC(=O)Oc1ccc2c(c1)CC[C@@H]1[C@@H]2CC[C@]2(C)C[C@H](OC(=O)CC)C[C@@H]12`, the growth was 79%.

On to `COc1ccc2c(c1)C(C)Cc1c(N(C)C)ncnc1N2C` (stereo not drawn), for which the growth is 62.4%.

As to `Cc1cc2c(C(C)C)c(O)c(O)c(C=NCCCCCCC(=O)O)c2c(O)c1-c1c(C)cc2c(C(C)C)c(O)c(O)c(C=NCCCCCCC(=O)O)c2c1O`, the growth is 28.2%.

With `COC(=O)CCCCCCN=Cc1c(O)c(O)c(C(C)C)c2cc(C)c(-c3c(C)cc4c(C(C)C)c(O)c(O)c(C=NCCCCCCC(=O)OC)c4c3O)c(O)c12`, the growth was 27.7%.

`C=CCc1cc(Cl)cc2c(OC(C)=O)c(C(C)=O)c(-c3ccccc3)nc12`: the growth is 100%.

Regarding `CCN1C(=O)N[C@H]2[C@@H]3NC(=O)c4ccc(Cl)n4[C@@H]3C[C@]21O`, the growth is 3.02% (active).

As for `CN(C)C1CCC(NC2=CC(=O)C=CC2=O)CC1` (stereo not drawn), the growth is 111%.

As to `CN1C(=O)[C@H]2c3c1cccc3[C@@]13NC(=O)O[C@H]1[C@H](CCC3(C)C)C2(C)C`, the growth is 99%.

On to `COc1ccc(/C=C2\CCCC3=C2NC(C)=NC3c2ccc(OC)c(OC)c2)cc1OC` (stereo not drawn), for which the growth was 21%.

Turning to `Cc1nn(-c2ccc(Cl)cc2)c(=O)n1CCOc1ccccc1Cl`, the growth is 68.1%.

As to `Cc1cc2c(c(=O)o1)C(c1ccc(OC(=O)N3CCOCC3)cc1)C(C#N)=C(N)O2` (stereo not drawn), the growth was 109%.

For the compound `CC[C@H](C)[C@H]1NC(=O)[C@@H](N[C@](C)(O)[C@@H](N)CC(C)C)[C@@H](C)OC(=O)[C@H](Cc2ccc(OC)cc2)N(C)C(=O)[C@@H]2CCCN2C(=O)[C@H](CC(C)C)NC(=O)[C@@H](C)C(=O)[C@H](C(C)C)OC(=O)C[C@@H]1O`, the growth is -6.08% (active).
